Common to all, as to experiment: DAPPL (digital affinity profiling via proximity ligation, sequencing); 10 mM Tris-HCl pH 7.5, 50 mM NaCl, 1 mM DTT, 4% glycerol, room temperature, 30 min; GST-TFs on glutathione beads, 16-mer random dsDNA library, 0.1% formaldehyde crosslink after washing; high values mean tight binding
For experiment [1], the target named is T1, FLI1 (Homo sapiens, UniProt Q01543 1-452).
T1 sequence: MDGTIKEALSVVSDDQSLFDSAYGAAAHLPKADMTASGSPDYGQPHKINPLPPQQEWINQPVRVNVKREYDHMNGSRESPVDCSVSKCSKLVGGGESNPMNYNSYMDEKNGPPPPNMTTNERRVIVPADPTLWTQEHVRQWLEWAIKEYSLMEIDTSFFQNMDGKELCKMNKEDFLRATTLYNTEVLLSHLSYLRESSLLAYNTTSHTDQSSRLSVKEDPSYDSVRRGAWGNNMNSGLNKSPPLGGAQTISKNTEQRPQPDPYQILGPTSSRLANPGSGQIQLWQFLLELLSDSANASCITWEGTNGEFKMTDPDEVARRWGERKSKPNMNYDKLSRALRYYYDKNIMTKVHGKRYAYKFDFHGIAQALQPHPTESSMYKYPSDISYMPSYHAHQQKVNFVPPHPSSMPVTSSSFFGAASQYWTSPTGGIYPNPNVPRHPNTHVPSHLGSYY
The conditions noted are these: protein: recombinant; tags: N-terminal GST; dsDNA, one strand shown. Summed up: (§1)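 Pools were built from human transcription factors expressed in yeast as GST fusions, captured on glutathione beads and DNA-barcoded, along with a tag-only sample. Incubation with 200 nmole of a 16-mer random double-stranded DNA library lasted 30 min at room temperature in Tris/NaCl/DTT/glycerol buffer, and was followed by washing, 0.1% formaldehyde crosslinking, proximity ligation, PCR amplification and Illumina NextSeq500 sequencing. Binding signal is the quotient of each hexamer's read frequency for a factor and its frequency for the tag-only sample.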

The target in experiment [2] is T2, ELK1 (Homo sapiens, UniProt P19419 1-428).
T2 sequence: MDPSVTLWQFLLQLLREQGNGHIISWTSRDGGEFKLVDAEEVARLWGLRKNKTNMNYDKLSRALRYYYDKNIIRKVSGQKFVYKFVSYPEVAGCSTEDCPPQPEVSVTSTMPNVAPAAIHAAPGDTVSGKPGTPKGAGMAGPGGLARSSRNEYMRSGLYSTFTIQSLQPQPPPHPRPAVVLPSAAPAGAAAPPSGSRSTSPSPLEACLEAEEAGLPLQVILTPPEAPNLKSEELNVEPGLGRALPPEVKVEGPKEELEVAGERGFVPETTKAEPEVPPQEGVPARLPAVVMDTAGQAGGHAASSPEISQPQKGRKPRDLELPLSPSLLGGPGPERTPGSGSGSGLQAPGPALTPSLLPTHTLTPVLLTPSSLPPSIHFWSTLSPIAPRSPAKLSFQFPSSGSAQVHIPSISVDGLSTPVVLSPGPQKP
The conditions noted are these: protein: recombinant; tags: N-terminal GST; dsDNA, one strand shown. Summed up:
as §1

Experiment [3] has as its target T3, GABPA (Homo sapiens, UniProt Q06546 1-454).
T3 sequence: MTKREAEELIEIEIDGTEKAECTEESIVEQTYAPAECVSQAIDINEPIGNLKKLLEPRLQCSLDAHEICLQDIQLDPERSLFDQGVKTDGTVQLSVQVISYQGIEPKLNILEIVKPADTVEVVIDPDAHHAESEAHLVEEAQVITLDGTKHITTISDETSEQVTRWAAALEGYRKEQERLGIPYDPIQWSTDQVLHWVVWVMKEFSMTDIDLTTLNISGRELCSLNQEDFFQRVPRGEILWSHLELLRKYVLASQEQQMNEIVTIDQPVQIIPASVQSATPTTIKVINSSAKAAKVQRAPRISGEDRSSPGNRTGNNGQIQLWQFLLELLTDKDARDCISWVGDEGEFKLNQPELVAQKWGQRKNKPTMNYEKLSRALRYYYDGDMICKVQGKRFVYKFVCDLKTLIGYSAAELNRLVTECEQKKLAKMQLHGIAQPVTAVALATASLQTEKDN
The conditions noted are these: protein: recombinant; tags: N-terminal GST; dsDNA, one strand shown. Summed up:
as §1

Experiment [4] concerns the target T4, ERG (Homo sapiens, UniProt P11308 1-479).
T4 sequence: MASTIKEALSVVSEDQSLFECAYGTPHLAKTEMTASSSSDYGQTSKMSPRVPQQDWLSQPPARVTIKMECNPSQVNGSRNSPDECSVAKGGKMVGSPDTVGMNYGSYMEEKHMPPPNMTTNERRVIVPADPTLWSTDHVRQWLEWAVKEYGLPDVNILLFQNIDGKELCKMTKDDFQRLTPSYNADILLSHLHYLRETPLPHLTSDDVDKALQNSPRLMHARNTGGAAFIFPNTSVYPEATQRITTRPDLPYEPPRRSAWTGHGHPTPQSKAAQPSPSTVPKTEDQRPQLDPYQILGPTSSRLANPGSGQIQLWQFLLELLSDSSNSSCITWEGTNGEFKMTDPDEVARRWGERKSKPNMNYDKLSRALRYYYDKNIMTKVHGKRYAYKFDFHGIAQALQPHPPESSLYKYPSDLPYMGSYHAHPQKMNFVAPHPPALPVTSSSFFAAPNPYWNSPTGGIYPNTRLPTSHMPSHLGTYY
The conditions noted are these: protein: recombinant; tags: N-terminal GST; dsDNA, one strand shown. The method in brief:
as §1

Experiment [5] deals with ELF1 (Homo sapiens, UniProt P32519 1-619). The conditions noted are these: protein: recombinant; tags: N-terminal GST; dsDNA, one strand shown. Summed up:
as §1

In experiment [6] the target is T5, EHF (Homo sapiens, UniProt Q9NZC4 1-300).
T5 sequence: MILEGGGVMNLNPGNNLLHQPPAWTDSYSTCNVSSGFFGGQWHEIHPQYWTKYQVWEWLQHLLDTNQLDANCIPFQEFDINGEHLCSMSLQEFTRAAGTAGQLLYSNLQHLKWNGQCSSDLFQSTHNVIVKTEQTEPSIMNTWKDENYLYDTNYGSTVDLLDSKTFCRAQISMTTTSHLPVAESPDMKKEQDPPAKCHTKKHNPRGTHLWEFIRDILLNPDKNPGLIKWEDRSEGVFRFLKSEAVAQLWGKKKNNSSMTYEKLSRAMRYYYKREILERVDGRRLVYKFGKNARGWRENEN
The conditions noted are these: protein: recombinant; tags: N-terminal GST; dsDNA, one strand shown. Summed up:
as §1

In experiment [7] the target is SPI1 (Homo sapiens, UniProt P17947 1-270). The conditions noted are these: protein: recombinant; tags: N-terminal GST; dsDNA, one strand shown. Summed up: as §1
Experiment [8] deals with SPIB (Homo sapiens, UniProt Q01892 1-262). The conditions noted are these: protein: recombinant; tags: N-terminal GST; dsDNA, one strand shown. Summed up: as §1
For experiment [9], the target named is T6, ELK3 (Homo sapiens, UniProt P41970 1-407).
T6 sequence: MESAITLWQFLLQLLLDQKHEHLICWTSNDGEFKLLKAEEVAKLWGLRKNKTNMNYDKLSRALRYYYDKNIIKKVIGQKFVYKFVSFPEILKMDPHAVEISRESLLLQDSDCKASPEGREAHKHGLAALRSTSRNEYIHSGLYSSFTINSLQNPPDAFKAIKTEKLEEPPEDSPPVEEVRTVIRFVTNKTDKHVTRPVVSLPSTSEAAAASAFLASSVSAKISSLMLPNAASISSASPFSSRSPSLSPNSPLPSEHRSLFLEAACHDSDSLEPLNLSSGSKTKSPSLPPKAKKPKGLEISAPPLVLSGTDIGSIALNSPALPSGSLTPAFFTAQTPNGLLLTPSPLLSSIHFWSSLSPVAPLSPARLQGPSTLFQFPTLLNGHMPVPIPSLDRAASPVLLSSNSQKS
The conditions noted are these: protein: recombinant; tags: N-terminal GST; dsDNA, one strand shown. The method in brief:
as §1

The target in experiment [10] is T7, FEV (Homo sapiens, UniProt Q99581 1-238).
T7 sequence: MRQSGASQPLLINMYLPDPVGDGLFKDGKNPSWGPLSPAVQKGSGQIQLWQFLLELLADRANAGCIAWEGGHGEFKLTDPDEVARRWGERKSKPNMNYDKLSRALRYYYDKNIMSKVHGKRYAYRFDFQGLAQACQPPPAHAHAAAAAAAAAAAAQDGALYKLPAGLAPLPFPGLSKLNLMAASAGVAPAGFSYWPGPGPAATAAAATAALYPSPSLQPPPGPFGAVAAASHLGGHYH
The conditions noted are these: protein: recombinant; tags: N-terminal GST; dsDNA, one strand shown. Summed up: as §1

The target in experiment [11] is ETV5 (Homo sapiens, UniProt P41161 1-510). The conditions noted are these: protein: recombinant; tags: N-terminal GST; dsDNA, one strand shown. Summed up:
as §1

Experiment [12] concerns the target HSF1 (Homo sapiens, UniProt Q00613 1-529). The conditions noted are these: protein: recombinant; tags: N-terminal GST; chain copies: 3; dsDNA, one strand shown. The method in brief: as §1
Experiment [13] has as its target T8, SPIC (Homo sapiens, UniProt Q8N5J4 1-248).
T8 sequence: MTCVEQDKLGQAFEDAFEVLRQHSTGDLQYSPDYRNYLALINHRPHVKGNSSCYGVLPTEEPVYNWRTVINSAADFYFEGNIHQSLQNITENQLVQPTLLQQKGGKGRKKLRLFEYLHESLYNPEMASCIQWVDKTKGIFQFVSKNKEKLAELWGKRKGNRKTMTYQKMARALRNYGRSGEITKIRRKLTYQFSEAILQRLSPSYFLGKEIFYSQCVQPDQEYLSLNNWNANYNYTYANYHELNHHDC
The conditions noted are these: protein: recombinant; tags: N-terminal GST; dsDNA, one strand shown. Summed up:
as §1

In experiment [14] the target is ELF4 (Homo sapiens, UniProt Q99607 1-663). The conditions noted are these: protein: recombinant; tags: N-terminal GST; dsDNA, one strand shown. The method in brief: as §1
Experiment [15] deals with T9, ELK4 (Homo sapiens, UniProt P28324-2 1-405).
T9 sequence: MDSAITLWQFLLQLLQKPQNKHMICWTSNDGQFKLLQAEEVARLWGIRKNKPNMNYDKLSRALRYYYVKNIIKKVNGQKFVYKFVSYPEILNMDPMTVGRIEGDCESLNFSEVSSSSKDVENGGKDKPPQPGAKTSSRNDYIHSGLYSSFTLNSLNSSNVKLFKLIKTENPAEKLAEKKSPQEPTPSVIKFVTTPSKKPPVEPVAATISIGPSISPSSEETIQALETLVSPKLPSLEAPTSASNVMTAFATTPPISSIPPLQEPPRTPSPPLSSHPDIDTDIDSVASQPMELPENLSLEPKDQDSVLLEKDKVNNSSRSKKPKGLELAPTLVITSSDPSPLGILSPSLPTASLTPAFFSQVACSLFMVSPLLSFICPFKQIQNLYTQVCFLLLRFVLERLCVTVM
The conditions noted are these: protein: recombinant; tags: N-terminal GST; dsDNA, one strand shown. Summed up:
as §1

Experiment [16] concerns the target T10, ETV2 (Homo sapiens, UniProt O00321 1-342).
T10 sequence: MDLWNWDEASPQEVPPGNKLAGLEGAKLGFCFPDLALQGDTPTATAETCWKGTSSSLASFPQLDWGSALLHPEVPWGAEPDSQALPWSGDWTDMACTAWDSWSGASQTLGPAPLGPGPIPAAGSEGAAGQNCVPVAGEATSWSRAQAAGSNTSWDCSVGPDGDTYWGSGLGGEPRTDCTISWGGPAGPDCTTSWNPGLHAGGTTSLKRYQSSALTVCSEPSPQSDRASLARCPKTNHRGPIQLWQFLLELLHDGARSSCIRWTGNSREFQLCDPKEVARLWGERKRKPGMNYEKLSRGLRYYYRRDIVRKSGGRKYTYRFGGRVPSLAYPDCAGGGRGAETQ
The conditions noted are these: protein: recombinant; tags: N-terminal GST; dsDNA, one strand shown. Summed up:
as §1

Experiment [17] addresses T11, ELF3 (Homo sapiens, UniProt P78545 1-371).
T11 sequence: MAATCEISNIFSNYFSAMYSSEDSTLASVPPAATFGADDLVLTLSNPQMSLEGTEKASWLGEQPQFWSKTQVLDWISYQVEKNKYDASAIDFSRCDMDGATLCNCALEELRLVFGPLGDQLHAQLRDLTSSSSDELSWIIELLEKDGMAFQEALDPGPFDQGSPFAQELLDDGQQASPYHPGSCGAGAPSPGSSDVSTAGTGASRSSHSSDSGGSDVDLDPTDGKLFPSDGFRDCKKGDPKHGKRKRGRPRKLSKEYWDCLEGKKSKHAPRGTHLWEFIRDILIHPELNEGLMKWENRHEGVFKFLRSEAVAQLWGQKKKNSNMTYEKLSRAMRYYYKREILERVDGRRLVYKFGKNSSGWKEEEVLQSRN
The conditions noted are these: protein: recombinant; tags: N-terminal GST; dsDNA, one strand shown. Summed up:
as §1

In experiment [18] the target is CRX (Homo sapiens, UniProt O43186 1-299). The conditions noted are these: protein: recombinant; tags: N-terminal GST; dsDNA, one strand shown. The method in brief:
as §1

In experiment [19] the target is ETV1 (Homo sapiens, UniProt P50549 1-477). The conditions noted are these: protein: recombinant; tags: N-terminal GST; dsDNA, one strand shown. Summed up:
as §1

Sequence of ELF1 (P32519 whole entry): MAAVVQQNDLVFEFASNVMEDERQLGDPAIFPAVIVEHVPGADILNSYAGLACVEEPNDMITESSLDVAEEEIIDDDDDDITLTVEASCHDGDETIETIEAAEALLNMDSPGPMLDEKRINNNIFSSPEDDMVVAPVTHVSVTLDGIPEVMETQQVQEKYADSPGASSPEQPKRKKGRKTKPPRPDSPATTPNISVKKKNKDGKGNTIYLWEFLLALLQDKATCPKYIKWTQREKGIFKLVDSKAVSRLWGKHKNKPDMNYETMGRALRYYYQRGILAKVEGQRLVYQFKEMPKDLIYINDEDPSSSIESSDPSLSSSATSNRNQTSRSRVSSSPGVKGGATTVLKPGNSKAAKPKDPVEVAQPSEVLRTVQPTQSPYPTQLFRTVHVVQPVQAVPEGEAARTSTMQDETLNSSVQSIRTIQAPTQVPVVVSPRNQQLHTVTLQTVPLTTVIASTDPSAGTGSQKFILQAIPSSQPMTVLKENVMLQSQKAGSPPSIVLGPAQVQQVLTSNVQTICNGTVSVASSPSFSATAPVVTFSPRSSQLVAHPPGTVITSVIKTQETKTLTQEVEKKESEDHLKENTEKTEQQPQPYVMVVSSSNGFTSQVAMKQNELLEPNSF
Sequence of ETV5 (P41161 whole entry): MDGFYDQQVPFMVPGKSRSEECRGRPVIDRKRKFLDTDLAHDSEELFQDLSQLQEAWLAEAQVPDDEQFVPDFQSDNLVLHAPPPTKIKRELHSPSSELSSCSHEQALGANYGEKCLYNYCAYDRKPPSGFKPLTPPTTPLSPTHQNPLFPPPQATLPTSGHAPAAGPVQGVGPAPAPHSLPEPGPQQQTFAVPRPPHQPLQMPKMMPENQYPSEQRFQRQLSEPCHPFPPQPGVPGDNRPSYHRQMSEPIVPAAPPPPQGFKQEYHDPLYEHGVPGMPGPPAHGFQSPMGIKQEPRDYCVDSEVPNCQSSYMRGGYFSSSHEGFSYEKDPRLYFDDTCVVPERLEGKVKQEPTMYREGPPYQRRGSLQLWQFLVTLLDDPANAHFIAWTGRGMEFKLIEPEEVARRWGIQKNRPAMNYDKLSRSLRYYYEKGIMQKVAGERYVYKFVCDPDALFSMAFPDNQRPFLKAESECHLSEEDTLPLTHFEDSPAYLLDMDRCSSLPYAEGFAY
Sequence of SPIB (Q01892 whole entry): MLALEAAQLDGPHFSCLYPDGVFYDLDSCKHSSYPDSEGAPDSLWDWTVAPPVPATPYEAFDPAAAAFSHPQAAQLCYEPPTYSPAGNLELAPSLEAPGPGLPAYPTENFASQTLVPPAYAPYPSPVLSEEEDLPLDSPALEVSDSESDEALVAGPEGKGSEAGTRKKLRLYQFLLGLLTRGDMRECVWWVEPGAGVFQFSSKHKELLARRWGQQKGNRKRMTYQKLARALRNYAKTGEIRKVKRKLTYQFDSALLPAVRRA
Sequence of HSF1 (Q00613 whole entry): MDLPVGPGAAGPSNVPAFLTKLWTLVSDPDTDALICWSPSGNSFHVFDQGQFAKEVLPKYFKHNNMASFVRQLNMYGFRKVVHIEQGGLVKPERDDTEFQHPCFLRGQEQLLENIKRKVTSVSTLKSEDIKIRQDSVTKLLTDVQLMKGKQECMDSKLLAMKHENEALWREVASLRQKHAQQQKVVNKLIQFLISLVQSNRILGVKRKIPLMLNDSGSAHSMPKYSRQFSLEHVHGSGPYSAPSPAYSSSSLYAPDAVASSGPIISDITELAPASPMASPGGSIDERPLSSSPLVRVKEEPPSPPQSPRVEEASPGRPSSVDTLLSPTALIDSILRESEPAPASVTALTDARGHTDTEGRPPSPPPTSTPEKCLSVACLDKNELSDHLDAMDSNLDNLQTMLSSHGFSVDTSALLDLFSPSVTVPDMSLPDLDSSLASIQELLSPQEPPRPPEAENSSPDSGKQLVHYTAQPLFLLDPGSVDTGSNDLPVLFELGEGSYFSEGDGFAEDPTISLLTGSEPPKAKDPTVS
Sequence of ETV1 (P50549 whole entry): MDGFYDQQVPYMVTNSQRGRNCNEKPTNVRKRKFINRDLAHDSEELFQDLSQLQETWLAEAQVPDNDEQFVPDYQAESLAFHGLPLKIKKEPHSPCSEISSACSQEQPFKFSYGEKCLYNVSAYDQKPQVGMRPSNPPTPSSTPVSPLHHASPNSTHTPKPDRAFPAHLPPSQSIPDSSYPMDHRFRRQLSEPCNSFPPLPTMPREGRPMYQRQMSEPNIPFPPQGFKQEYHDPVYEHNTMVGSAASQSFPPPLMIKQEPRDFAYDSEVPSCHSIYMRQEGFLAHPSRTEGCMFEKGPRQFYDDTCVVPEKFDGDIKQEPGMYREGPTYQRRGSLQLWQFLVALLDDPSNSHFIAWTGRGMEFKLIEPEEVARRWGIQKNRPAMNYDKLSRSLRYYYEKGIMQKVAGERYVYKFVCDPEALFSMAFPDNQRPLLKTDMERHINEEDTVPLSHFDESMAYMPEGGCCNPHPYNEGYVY
Sequence of ELF4 (Q99607 whole entry): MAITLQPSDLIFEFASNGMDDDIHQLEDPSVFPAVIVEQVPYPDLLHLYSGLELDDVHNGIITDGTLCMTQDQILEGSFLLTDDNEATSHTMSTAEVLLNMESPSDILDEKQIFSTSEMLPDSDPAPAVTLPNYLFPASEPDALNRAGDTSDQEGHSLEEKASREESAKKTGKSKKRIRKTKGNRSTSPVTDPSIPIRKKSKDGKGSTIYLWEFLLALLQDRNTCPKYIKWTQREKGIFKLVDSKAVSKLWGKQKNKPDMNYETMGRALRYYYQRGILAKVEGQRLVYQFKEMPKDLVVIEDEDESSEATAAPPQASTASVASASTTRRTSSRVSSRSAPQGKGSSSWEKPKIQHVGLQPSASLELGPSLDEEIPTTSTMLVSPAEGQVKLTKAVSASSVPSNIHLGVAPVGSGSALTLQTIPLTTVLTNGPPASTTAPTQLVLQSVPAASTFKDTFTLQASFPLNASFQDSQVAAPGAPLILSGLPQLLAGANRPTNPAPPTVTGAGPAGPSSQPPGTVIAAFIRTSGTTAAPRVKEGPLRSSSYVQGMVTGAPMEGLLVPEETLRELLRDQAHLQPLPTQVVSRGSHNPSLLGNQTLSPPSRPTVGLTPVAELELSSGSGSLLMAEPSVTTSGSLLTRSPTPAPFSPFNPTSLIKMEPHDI
Sequence of CRX (O43186 whole entry): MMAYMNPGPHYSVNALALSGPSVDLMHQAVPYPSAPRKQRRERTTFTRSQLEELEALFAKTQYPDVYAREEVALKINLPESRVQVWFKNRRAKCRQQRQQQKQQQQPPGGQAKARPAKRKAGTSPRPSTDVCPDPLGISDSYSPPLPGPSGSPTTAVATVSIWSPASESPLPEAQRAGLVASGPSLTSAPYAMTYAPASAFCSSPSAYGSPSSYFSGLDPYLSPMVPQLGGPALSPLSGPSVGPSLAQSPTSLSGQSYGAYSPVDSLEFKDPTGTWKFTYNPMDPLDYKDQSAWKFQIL

Take ATCTGT: the binding signal in experiment [1] is 1.25 fold enrichment (6-mer frequency, TF over GST control); in experiment [2], 1.24 fold enrichment (6-mer frequency, TF over GST control); in experiment [3], 1.18 fold enrichment (6-mer frequency, TF over GST control); in experiment [4], 1.19 fold enrichment (6-mer frequency, TF over GST control); in [5], 1.18 fold enrichment (6-mer frequency, TF over GST control); in experiment [6] it was 1.11 fold enrichment (6-mer frequency, TF over GST control). Further, the binding signal in experiment [7] was 1.13 fold enrichment (6-mer frequency, TF over GST control); in experiment [8], 1.14 fold enrichment (6-mer frequency, TF over GST control); in [9] it was 1.07 fold enrichment (6-mer frequency, TF over GST control); in experiment [10] it was 1.22 fold enrichment (6-mer frequency, TF over GST control); in experiment [11], 1.07 fold enrichment (6-mer frequency, TF over GST control); in experiment [12], 1.26 fold enrichment (6-mer frequency, TF over GST control). For the same sequence, the binding signal in experiment [13] is 1.19 fold enrichment (6-mer frequency, TF over GST control); in experiment [14], 1.21 fold enrichment (6-mer frequency, TF over GST control); in [15], 1.1 fold enrichment (6-mer frequency, TF over GST control); in experiment [16], 1.19 fold enrichment (6-mer frequency, TF over GST control); in [17], 1.17 fold enrichment (6-mer frequency, TF over GST control); in experiment [18], 1.45 fold enrichment (6-mer frequency, TF over GST control). Besides, in experiment [19], the binding signal was 1.26 fold enrichment (6-mer frequency, TF over GST control).
